From PubChem BioAssay
Activity calls are given as the source filed them.

Key:
[1] = small molecules captured by biotinylated probe aFSTL3 – biochemical, small-molecule microarray, fluorescence 635/667, stem cell growth factor project, primary screen (AID 1064); conditions: higher = more signal;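 note: measures binding of the biotinylated anti-FSTL3 antibody to printed compounds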
[2] = binders from COS7 lysate, DM2A8 probe, primary screen, torsin A project, cell lysate, small-molecule microarray, fluorescence 635/667 (AID 1065); conditions: higher = more signal, COS7 lysate expressing mutant human TOR1A
[3] = small molecules captured by biotinylated probe aFGF2 – biochemical, small-molecule microarray, fluorescence 635/667, stem cell growth factor project, primary screen (AID 1067); conditions: higher = more signal;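 note: measures binding of biotinylated aFGF2 protein to printed compounds on slides; z-score merges feature fluorescence and signal-to-noise across triplicate slides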
[4] = small molecules captured by biotinylated probe aFGF10 – biochemical, small-molecule microarray, fluorescence 635/667, stem cell growth factor project, primary screen (AID 1071); conditions: higher = more signal;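 note: score merges 667 nm spot intensity and signal to noise from triplicate slides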
[5] = target: Neurogenic locus notch homolog protein 2 (Homo sapiens) (UniProt Q04721); assay: small molecules binding Notch2 protein – biochemical, small-molecule microarray, 635 nm fluorescence, stem cell growth factors, primary screen (AID 1073); conditions: higher = more signal
Neurogenic locus notch homolog protein 2 (Homo sapiens), sequence (Q04721 whole entry, looked up, canonical isoform): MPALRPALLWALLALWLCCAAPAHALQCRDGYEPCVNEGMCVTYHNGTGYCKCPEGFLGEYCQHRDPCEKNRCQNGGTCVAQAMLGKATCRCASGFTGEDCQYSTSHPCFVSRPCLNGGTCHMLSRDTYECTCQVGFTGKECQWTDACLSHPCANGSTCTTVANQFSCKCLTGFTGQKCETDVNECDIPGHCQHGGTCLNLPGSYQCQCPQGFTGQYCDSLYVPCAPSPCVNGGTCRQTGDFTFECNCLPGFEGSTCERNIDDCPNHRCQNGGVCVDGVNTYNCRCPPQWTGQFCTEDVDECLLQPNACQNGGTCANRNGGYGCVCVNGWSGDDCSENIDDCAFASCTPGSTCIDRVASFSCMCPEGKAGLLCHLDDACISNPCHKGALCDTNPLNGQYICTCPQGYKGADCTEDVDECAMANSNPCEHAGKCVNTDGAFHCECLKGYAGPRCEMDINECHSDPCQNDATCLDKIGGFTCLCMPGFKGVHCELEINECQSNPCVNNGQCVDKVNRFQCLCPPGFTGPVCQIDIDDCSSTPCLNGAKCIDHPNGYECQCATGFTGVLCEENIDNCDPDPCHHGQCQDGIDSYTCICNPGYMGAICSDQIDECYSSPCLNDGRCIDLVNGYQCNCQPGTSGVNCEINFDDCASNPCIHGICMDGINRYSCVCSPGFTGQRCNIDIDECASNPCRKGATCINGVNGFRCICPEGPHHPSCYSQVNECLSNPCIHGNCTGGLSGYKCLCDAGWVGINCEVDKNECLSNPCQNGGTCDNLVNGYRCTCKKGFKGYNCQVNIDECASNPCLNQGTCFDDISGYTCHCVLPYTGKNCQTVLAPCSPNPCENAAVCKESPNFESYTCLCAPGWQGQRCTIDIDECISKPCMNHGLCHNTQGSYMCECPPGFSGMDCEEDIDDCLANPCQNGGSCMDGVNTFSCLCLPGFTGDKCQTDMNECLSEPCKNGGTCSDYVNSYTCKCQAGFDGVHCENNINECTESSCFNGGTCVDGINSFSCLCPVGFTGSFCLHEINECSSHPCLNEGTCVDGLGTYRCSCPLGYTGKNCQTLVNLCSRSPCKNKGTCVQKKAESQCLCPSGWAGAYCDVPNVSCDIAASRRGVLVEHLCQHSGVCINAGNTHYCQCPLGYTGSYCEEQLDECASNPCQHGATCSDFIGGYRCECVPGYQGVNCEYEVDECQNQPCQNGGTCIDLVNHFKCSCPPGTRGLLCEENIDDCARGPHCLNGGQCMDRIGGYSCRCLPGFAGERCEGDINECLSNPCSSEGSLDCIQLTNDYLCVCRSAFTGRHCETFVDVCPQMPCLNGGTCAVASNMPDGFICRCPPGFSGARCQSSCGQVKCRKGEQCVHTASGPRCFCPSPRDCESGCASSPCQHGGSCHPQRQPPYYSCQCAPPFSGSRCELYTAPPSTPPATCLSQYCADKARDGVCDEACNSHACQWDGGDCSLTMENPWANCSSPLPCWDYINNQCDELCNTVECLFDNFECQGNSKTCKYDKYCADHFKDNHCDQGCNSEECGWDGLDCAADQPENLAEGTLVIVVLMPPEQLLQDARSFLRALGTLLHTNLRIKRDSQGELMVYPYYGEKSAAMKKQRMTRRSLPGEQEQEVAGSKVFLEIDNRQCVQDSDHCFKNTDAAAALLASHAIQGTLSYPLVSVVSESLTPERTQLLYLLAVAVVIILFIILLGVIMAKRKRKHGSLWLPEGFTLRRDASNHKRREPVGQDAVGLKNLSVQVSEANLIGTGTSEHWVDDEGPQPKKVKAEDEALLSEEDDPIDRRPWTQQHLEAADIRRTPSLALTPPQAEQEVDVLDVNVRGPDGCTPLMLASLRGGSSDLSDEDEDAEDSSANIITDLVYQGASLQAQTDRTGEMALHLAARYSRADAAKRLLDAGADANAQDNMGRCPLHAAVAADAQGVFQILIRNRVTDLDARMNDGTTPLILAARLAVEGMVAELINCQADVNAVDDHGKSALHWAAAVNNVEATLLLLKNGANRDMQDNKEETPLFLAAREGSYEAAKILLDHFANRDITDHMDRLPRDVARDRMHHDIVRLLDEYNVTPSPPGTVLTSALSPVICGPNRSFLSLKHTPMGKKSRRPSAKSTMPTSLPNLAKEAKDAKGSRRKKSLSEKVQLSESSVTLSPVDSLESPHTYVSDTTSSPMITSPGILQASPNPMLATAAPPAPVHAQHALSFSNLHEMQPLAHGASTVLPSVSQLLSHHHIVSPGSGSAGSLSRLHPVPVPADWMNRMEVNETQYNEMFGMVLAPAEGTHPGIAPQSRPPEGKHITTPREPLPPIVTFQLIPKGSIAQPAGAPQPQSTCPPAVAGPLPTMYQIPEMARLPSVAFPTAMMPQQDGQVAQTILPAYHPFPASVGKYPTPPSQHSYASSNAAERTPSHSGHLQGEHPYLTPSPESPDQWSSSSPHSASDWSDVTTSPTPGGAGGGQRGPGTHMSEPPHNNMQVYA

[6] = target: Pro-neuregulin-1, membrane-bound isoform (Homo sapiens) (UniProt Q02297); assay: small molecules binding neuregulin-1 protein – biochemical, small-molecule microarray, fluorescence 635/667, psychiatric disease protein project, primary screen (AID 1075); conditions: NRG1 binding, 635 nm fluorescence, higher = more signal;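 note: score combines 667 nm spot fluorescence with signal to noise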
Pro-neuregulin-1, membrane-bound isoform (Homo sapiens), sequence (Q02297 whole entry, looked up, the tested form may be a part, canonical isoform): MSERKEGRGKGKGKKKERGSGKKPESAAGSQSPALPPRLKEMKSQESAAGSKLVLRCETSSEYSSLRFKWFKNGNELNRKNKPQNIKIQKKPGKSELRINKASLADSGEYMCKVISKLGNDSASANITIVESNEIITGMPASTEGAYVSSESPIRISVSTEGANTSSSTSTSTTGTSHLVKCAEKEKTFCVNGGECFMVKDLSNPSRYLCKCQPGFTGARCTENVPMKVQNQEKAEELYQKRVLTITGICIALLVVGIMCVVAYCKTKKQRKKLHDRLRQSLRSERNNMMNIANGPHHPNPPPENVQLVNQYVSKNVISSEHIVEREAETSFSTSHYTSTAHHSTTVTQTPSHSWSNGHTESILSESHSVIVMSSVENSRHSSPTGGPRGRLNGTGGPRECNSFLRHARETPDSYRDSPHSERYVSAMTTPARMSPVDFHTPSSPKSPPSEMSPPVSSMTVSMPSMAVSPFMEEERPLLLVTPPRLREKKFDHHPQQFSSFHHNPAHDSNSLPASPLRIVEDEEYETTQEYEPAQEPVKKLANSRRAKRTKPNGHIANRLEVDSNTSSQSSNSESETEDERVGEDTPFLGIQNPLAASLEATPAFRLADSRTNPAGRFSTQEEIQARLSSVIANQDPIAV

[7] = system: Neuregulin-1 EGF-like domain; assay: small molecules binding NRG1 EGF domain – biochemical, small-molecule microarray, 635 nm fluorescence, primary screen (AID 1081); conditions: higher = more signal;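 note: binding of the protein to compounds printed on small-molecule microarray slides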
[8] = FRG1 expression reporter modulators in myotubes – cell-based, C2C12 myotubes, firefly/Renilla luciferase, luminescence, FRG1 inhibition for FSHD, primary screen (AID 1084); conditions: FRG1 promoter luciferase, higher = more signal, called active from +8 up or from −8 down
[9] = small molecules captured by biotinylated probe aFST – biochemical, small-molecule microarray, fluorescence 635/667, stem cell growth factor project, primary screen (AID 1086); conditions: higher = more signal;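 note: score merges 667 nm fluorescence with signal-to-noise of each printed compound spot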
[10] = binders of probe aHhip on microarray, primary screen, stem cell growth factor project, biochemical, small-molecule microarray, fluorescence 635/667 (AID 1087); conditions: higher = more signal;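 note: score merges spot fluorescence at 667nm with spot signal to noise ratio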

Compound | composite z-score [1] | composite z-score [2] | composite z-score [3] | composite z-score [4] | composite z-score [5] | composite z-score [6] | composite z-score [7] | z-score [8] | composite z-score [9] | composite z-score [10]
C=CCC(OC(C)=O)[C@@H]1[C@@H](N(Cc2cccc3ccccc23)C(=O)Cc2ccc(OC)cc2)c2cc(OCCCO)ccc2N1C(=O)c1ccc(-c2ccccc2)cc1 (stereo not given in full) | 0.112 | 0.0969 | -0.112 | -0.153 | -0.0051 | 0.497 | -0.359 | -1.39 (inactive) | 0.428 | -0.201
COCCOC(=O)N1C(=O)[C@@]2(c3cc(C#CCCO)ccc31)[C@H](c1ccc(OCCO)cc1)N1[C@H](c3ccccc3)[C@H](c3ccccc3)OC(=O)[C@H]1[C@@H]2C(=O)Nc1nc2ccccc2s1 | 0.878 | 0.68 | 0.0943 | 0.575 | 0.586 | 0.222 | 1.1 | 2.92 (inactive) | 1.24 | 0.547
COc1cc(NN2C(C(O)c3cc(OC)c(OC)c(OC)c3)C=CC3C(=O)N(C)C(=O)C32)cc(OC)c1OC (stereo not given) | -0.0324 | 0.427 | -0.0613 | 0.899 | 1.34 | 1.98 | 1.23 | 0.78 (inactive) | 0.572 | 0.12
CCCC=C(CCC)[C@@H](NC(=O)C(C)(C)C)c1ccc(C(=O)OC)cc1 | 0.488 | -0.495 | 0.202 | 0.0431 | 1.45 | 0.992 | 0.883 | -4.15 (inactive) | 1.26 | -0.115
CCCC=C(CCC)[C@@H](NP(=O)(c1ccccc1)c1ccccc1)c1ccc(-c2ccccc2)cc1 | 0.0517 | 0.887 | 0.112 | 0.704 | 1.57 | 1.19 | 1.14 | -2.1 (inactive) | 1.14 | 0.172
C=C[C@@H](CO)N(Cc1ccc(OC)cc1)S(=O)(=O)c1ccc(Br)cc1 | -0.142 | 0.368 | -0.13 | 0.332 | -0.185 | 0.0749 | 0.996 | -4.18 (inactive) | -0.446 | -0.134
O=C1C2C=CC(C(O)c3ccco3)N(Nc3ccccc3F)C2C(=O)N1c1ccccc1 (stereo not given) | -0.111 | -0.501 | 0.134 | 0.458 | 1.02 | 1.32 | 0.894 | 0.793 (inactive) | 0.931 | -0.173
O=C1O[C@H](c2ccccc2)[C@H](c2ccccc2)N2[C@H]1[C@@H](C(=O)O)[C@]1(C(=O)Nc3ccc(C#CCCO)cc31)[C@H]2c1ccccc1OCCO | -0.324 | 0.627 | -0.0962 | 0.21 | -0.0765 | 0.944 | 1.23 | 0.37 (inactive) | -0.0238 | -0.0994
CCCCC(=C=CC[C@H](O)c1ccc(OCCO)cc1)CCO | -0.253 | -0.0707 | -0.114 | -0.161 | -0.425 | 1.48 | 0.66 | -0.572 (inactive) | -0.493 | 0.0156
CCCCN1CC=CC23O[C@@H]4/C=C\CCC(C)OC(=O)C4[C@H]2C(=O)N(CCCO)[C@@H]3C1=O (stereo not given in full) | 0.35 | -0.913 | -0.195 | -0.317 | -0.962 | 1.93 | 1.1 | -0.313 (inactive) | -0.663 | -0.306
COCC(=C=CC[C@H](O)c1ccc(CO)o1)CCO | -0.254 | -0.0406 | 0.0154 | 0.553 | -0.234 | 1.19 | 1.23 | 0.461 (inactive) | 0.51 | 0.382
CCOc1cc(C(O)C2C=CC3C(=O)NC(=O)C3N2Nc2ccc(Cl)cc2Cl)ccc1O (stereo not given) | 0.0596 | -0.565 | 0.042 | -0.246 | -0.463 | -0.226 | -0.885 | 0.59 (inactive) | 0.0054 | -0.297
CCOC(=O)C[C@H]1[C@H](OC(=O)c2ccc(C(=O)c3ccccc3)cc2)[C@@H](NC(=O)C2CCCCC2)c2cc(OCCCO)ccc2N1C(=O)c1ccc2ccccc2n1 | -0.244 | 0.213 | -0.0885 | 0.735 | 1.03 | 0.532 | 0.722 | 0.0852 (inactive) | 0.842 | 0.382
NC(=O)NCC#Cc1ccc2c(c1)[C@]1(C(=O)N2)[C@H](c2ccccc2OCCO)N2[C@H](c3ccccc3)[C@H](c3ccccc3)OC(=O)[C@H]2[C@@H]1C(=O)NC[C@H](O)c1ccccc1 | -0.0058 | 1.37 | -0.085 | 0.262 | -0.667 | 0.319 | -0.32 | -0.308 (inactive) | -0.312 | -0.122
COc1ccc(C(=O)Nc2ccc(CN3C(=O)[C@]4(O[C@H](CC(=O)N5Cc6ccccc6C[C@H]5CO)[C@@H]([Si](C)(C)c5ccc(OC)cc5)[C@@H]4C)c4ccccc43)cc2)cc1 | -0.402 | 0.716 | -0.0785 | 0.357 | 0.397 | 1.48 | 0.95 | -1.89 (inactive) | 0.0491 | -0.0618
CCCCCN1CC=CC23O[C@@H]4/C=C\CCCOC(=O)C4[C@H]2C(=O)N(C(C)CO)[C@@H]3C1=O (stereo not given in full) | 0.378 | -1.3 | -0.219 | -0.756 | -0.814 | 1.15 | 1.16 | -0.508 (inactive) | -0.738 | -0.399
C=CCNC(=O)[C@@H]1[C@H]2C(=O)O[C@H](c3ccccc3)[C@H](c3ccccc3)N2[C@H](c2ccccc2OCCO)[C@@]12C(=O)Nc1ccc(C#CCC(C(=O)OC)C(=O)OC)cc12 | -0.44 | 0.491 | -0.116 | 0.422 | 0.894 | 1.39 | 1.28 | 1.1 (inactive) | -0.437 | -0.347
